Results as given in PubChem BioAssay (EPA / NIEHS).
Where “and” joins values, the source holds several entries; their conditions need not be identical. Equal values may be shown once. More than one record can exist for a structure, and the calls need not agree. Calls of active or inactive are those of the source. The calls were made as follows: active = hit-call score of the fitted dose curve at least 0.9, where 1 is the maximum; inactive = score below 0.9.

Experiment: BSK_3C_Proliferation: Cell Proliferation Assessment in the BioMAP Diversity Plus: 3C Assay (AID 2283006);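 as to AC50: potency may reflect either rise or fall in cell number versus DMSO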
Conditions: primary human endothelial cells (HUVEC)
Method: BSK_3C is a cell-based, multiplexed-readout assay that uses umbilical vein endothelium, a human vascular primary cell, with measurements taken at 24 hours after chemical dosing in a 96-well plate.BSK_3C_Proliferation is an assay component measured in the BSK_3C assay. It measures 0.1% sulforhodamine related to cell proliferation using Sulforhodamine staining technology.Data from the assay component BSK_3C_Proliferation was analyzed into 1 assay endpoint. This assay endpoint, BSK_3C_Proliferation, was analyzed with bidirectional fitting relative to DMSO as the negative control and baseline of activity. Using a type of viability reporter, measures of total protein for gain or loss-of-signal activity can be used to understand the viability at the cellular-level. Furthermore, this assay endpoint can be referred to as a secondary readout, because this assay has produced multiple assay endpoints where this one serves a viability function. To generalize the intended target to other relatable targets, this assay endpoint is annotated to the cell cycle intended target family, where the subfamily is proliferation.
The levels of cell surface (or secreted, indicated by the prefix "s") biomarker endpoints were measured by ELISA. Overt cytotoxicity to cells in confluent adherent cultures (all systems other than the BT system) was assessed by measuring total protein levels using sulforhodamine B (SRB) staining in parallel cultures at the time of biomarker measurements, indicated as SRB endpoints. For proliferation assays for adherent cell types, individual cell types are cultured at sub-confluence and relative cell numbers quantified by SRB staining at time points optimized for each system (48 h: 3C and CASM3C systems; 72 h: BT and HDF3CGF systems; 96 h: SAg system). SRB was performed by staining cells with 0.1% SRB after fixation with 10% TCA and reading wells at 560 nm.Viability and proliferation of PBMC (T cells) was quantified by Alamar Blue reduction for the SAg and BT systems. For PBMC viability (referred to as PBMC Cytotoxicity within the assay endpoint names), cells were plated (75,000/well in a 96-well plate) and then chemical samples added for 1 h before addition of activators, SEB and TSST-1 (20 ng/mL final concentration each). Cells were incubated for 90 h. Then, Alamar Blue (20 uL/well) (Invitrogen, Cat DAL1100) was added for 6 h, and the plates were read with a fluorescence microplate reader at 546/580 nm (excitation/emission). For PBMC proliferation, cells were plated and activated as above but incubated for only 16 h prior to addition of Alamar Blue. Plates were read after 6 h.
For `COc1nc(C)nc(NC(=O)NS(=O)(=O)c2ccccc2Cl)n1`, the outcome was “inactive”.
For `COc1nc(C)nc(NC(=O)NS(=O)(=O)c2ccccc2CCC(F)(F)F)n1`, the outcome was “inactive”.
For `CCCCOC(=O)c1ccccc1C(=O)OCCCC`, the AC50 was 22.9 µM (active) and the outcome was “inactive”.
With `CC1COC(Cn2cncn2)(c2ccc(Oc3ccc(Cl)cc3)cc2Cl)O1` (stereo not given) the AC50 was 24.6 µM (active).
In the case of `CCON=C(CC)C1=C(O)CC(c2c(C)cc(C)cc2C)CC1=O` (stereo not given), the outcome is reported as “inactive”.
With `CCNc1nc(Cl)nc(NC(C)C)n1` the outcome was “inactive”.
With `N#CC(CCc1ccc(Cl)cc1)(Cn1cncn1)c1ccccc1` (stereo not given) the AC50 was 14.1 µM (active).
With `CS/C(C)=N/OC(=O)N(C)SN(C)C(=O)O/N=C(\C)SC` the AC50 was 5.82 µM (active).
For `Cc1ccc(-c2c(Cl)nc(C#N)n2S(=O)(=O)N(C)C)cc1`, the AC50 was 28.6 µM (active).
For `Cc1cc(Cl)ccc1OCC(=O)O`, the outcome was “inactive”.
In the case of `N#Cc1cc(Br)c(O)c(Br)c1`, the AC50 is reported as 15.8 µM (active).
In the case of `C=CCC1=C(C)[C@@H](OC(=O)[C@@H]2[C@@H](C=C(C)C)C2(C)C)CC1=O`, the AC50 is reported as 33.2 µM (active).
In the case of `COC(=O)N(OC)c1ccccc1COc1ccn(-c2ccc(Cl)cc2)n1`, the AC50 is reported as 2.34 µM (active).
In the case of `CON(C)C(=O)Nc1ccc(Cl)c(Cl)c1`, the outcome is reported as “inactive”.
In the case of `CC(C)Oc1cc(-n2nc(C(C)(C)C)oc2=O)c(Cl)cc1Cl`, the AC50 is reported as 27.5 µM (active).
For `CCCCNC(=O)OCC#CI`, the AC50 was 6.12 µM (active) and 7.64 µM (active).
In the case of `N#Cc1nn(-c2c(Cl)cc(C(F)(F)F)cc2Cl)c(N)c1S(=O)C(F)(F)F` (stereo not given), the AC50 is reported as 32.4 µM (active).
In the case of `CNC(=O)ON=CC(C)(C)SC`, the outcome is reported as “inactive”.
For `CCOP(=S)(OCC)SCn1c(=O)oc2cc(Cl)ccc21`, the AC50 was 29.2 µM (active).
For `CC(C)C1(C)N=C(c2nc3ccccc3cc2C(=O)O)NC1=O` (stereo not given), the outcome was “inactive”.
In the case of `COP(N)(=O)SC` (stereo not given), the outcome is reported as “inactive”.
For `CCCN(CCC)c1c([N+](=O)[O-])cc(S(N)(=O)=O)cc1[N+](=O)[O-]`, the AC50 was 30.8 µM (active) [middle of 4 runs].
For `O=C(O)c1nc(Cl)ccc1Cl`, the outcome was “inactive”.
For `COC(=O)C=C(C)OP(=O)(OC)OC`, the outcome was “inactive”.
For `CCOc1cc(Oc2ccc(C(F)(F)F)cc2Cl)ccc1[N+](=O)[O-]`, the AC50 was 13.4 µM (active).
For `CCCCNC(=O)n1c(NC(=O)OC)nc2ccccc21`, the AC50 was 11.2 µM (active).
With `CC(Oc1ccc(Cl)cc1Cl)C(=O)O` (stereo not given) the outcome was “inactive”.
In the case of `COc1cnc(OC)n2nc(NS(=O)(=O)c3c(OCC(F)F)cccc3C(F)(F)F)nc12`, the outcome is reported as “inactive”.
With `CCc1nn(C)c(C(=O)NCc2ccc(C(C)(C)C)cc2)c1Cl` the AC50 was 15.6 µM (active).
For `Oc1ccccc1-c1ccccc1`, the outcome was “inactive”.
For `CCCC1COC(Cn2cncn2)(c2ccc(Cl)cc2Cl)O1` (stereo not given), the outcome was “inactive”.
In the case of `COP(=S)(OC)Oc1nc(Cl)c(Cl)cc1Cl`, the AC50 is reported as 31.9 µM (active).
With `CNC(=S)S` the AC50 was 20 µM (active).
In the case of `CO/C=C(/C(=O)OC)c1ccccc1Oc1cc(Oc2ccccc2C#N)ncn1`, the AC50 is reported as 21.1 µM (active) and 13.6 µM (active) and the outcome is reported as “inactive”.
With `CCOC(=O)C(Cl)Cc1cc(-n2nc(C)n(C(F)F)c2=O)c(F)cc1Cl` (stereo not given) the outcome was “inactive”.
In the case of `C=CC1(C)OC(=O)N(c2cc(Cl)cc(Cl)c2)C1=O` (stereo not given), the outcome is reported as “inactive”.
For `CN(C)C(=S)SSC(=S)N(C)C`, the AC50 was 7 µM (active).
For `COC(=O)c1ccccc1C(=O)OC`, the outcome was “inactive”.
